This passage reports activity results from PubChem BioAssay.

The structures appear in SMILES notation.

The target in the first experiment is Tumor necrosis factor receptor superfamily member 10B (Homo sapiens) (UniProt O14763). In words: viability loss of caspase-8 NB7 cells with TRAIL – with/without TRAIL, luminescence panel, confirmation (AID 651596). The settings on record: NB7 neuroblastoma + caspase-8, TRAIL sensitization, NB7 Caspase-8, with TRAIL, mean of runs, at 10 µM, stronger effect = higher value.
Chain of Tumor necrosis factor receptor superfamily member 10B (Homo sapiens) (O14763 whole entry, looked up): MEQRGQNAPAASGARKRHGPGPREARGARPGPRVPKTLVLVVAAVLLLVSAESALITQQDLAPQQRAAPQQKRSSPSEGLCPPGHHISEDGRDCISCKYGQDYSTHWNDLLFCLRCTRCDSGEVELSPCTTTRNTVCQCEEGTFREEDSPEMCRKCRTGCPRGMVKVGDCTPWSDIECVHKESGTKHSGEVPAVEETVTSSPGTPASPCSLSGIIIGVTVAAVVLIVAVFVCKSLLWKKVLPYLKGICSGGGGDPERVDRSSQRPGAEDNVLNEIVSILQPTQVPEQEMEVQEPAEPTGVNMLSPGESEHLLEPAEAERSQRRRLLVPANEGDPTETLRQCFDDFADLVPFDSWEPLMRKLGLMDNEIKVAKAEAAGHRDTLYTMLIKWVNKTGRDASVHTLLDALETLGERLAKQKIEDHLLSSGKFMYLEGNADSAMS
`Clc1ccc2nc(-c3ccccc3)cn2c1`: the activity was 72.7%.
Same read-out and setting: then `COc1cc(C(=O)Nc2nc3ccccc3[nH]2)ccc1OC(F)F`, with 78.9%.
On to `Cc1ccc(C2=NS(=O)(=O)N(C)C(C(=O)NCc3cccs3)=C2)cc1`, for which the activity was 5.95%.
With `CC(=O)Oc1ccccc1/C=C/c1nc2ccccc2c(=O)o1`, the activity was 83.7%.
Take `O=C(CCl)N=c1sccn1Cc1cccc2ccccc12`: the activity is 98.8%.
`Cc1cc(N)n2nc(-c3ccccc3)cc2n1`: the activity came to 77.2%.
The same measure, in the same setting: then `COc1ccc(C2c3ccc4ccccc4c3Oc3ncn(CCCN(C)C)c(=N)c32)cc1` (stereo not drawn), with 24.2%.
`C=C(C)[C@@H]1C2=CC(C(=O)OC)=C(C[C@H](C(=C)C)[C@H]3O[C@H]3C3=C[C@H]1OC3=O)O2`: the activity is 72.2%.
`COc1ccc2oc(-c3ccccc3)cc(=O)c2c1`: the activity was found to be 76.1%.
With `COc1ccccc1/C=C/C1(C(=O)NC2CCCC2)CC(=O)N1c1ccc(C)cc1` (stereo not drawn), the activity came to 90.2%.
`CN(C)CCCN(C(=O)c1cc2cc([N+](=O)[O-])ccc2s1)c1nc2cc3c(cc2s1)OCCO3`: the activity came out at 92.2%.
Consider `O=C(/C=C/c1ccc(Cl)cc1Cl)N1CCc2ccccc21`, for which the activity was found to be 47.9%.
On the same count and under the same terms, then `Cc1ccc(NC(=O)C(=O)Nc2ccccn2)cc1`, with 75.7%; and `O=C(CCl)Nc1ccc(-c2ccccc2)cc1`, with 99.3%; and `CCc1ccc(/C=N/NC(=O)c2ccccn2)cc1`, with 83.9%.
Same read-out and setting: under `Clc1ccc(-n2ncc3c(N4CCCCCC4)ncnc32)cc1` stands 78%; under `O=C(CSc1nnc(-c2ccc(Br)cc2)o1)Nc1cccc(C(=O)O)c1`, 60.1%.
On to `COc1ccc(C(=O)N/N=C(/C)c2cccc(NC(=O)c3ccccc3F)c2)cc1`, for which the activity worked out at 53.5%.
As to `O=C(N/N=C/c1cccs1)c1ccc2c(c1)OCO2`, the activity came to 71.7%.
As for `Cc1cc(N/N=C/c2ccccc2Cl)nc(NCc2ccccc2)n1`, the activity was found to be 37.5%.
With `Nc1nnnn1/N=C/C(Br)=C/c1ccccc1`, the activity was 68.6%.
As to `COc1ccc(-c2cn3cc(C)ccc3n2)cc1Br`, the activity is 82.2%.
On the same count and under the same terms, then `CCN1CCN(Cc2ccc(NC(=O)c3cc(NC(=O)c4cncc(-c5ccc(C#N)cc5)c4)cc(OC)c3)cc2C(F)(F)F)CC1`, with 58%; and `Cc1ccc(C(=O)Nc2ccc3nccnc3c2)cc1`, with 77.5%.
As for `COc1cccc(/C=C2\Oc3ccc(O)cc3C2=O)c1O`, the activity is 66.8%.
Turning to `COc1cc(/C=N/NC(=O)COc2ccc(C)cc2)ccc1OC(=O)c1cccs1`, the activity is 58.4%.
Turning to `COC(=O)c1c(NC(=O)COc2ccc(Cl)cc2)sc2c1CC(C)(C)NC2(C)C`, the activity amounted to 81.2%.
Take `Cc1ccc(/C=C(\C#N)c2nc3ccccc3[nH]2)s1`: the activity was 69.8%.
Still for that read-out and setting: under `C#CC(=O)N(c1ccc(OC)cc1OC)C(C(=O)NC1CCCC1)c1cccs1` (stereo not drawn) stands 99%.
On to `CC(C)c1ccc(C(=O)NC2=NCCS2)cc1`, for which the activity came to 63.5%.
For `Cc1[nH]cnc1C(=O)N/N=C/c1c(Cl)cccc1Cl`, the activity stood at 58.7%.
`Cc1ccc(NC(=O)c2ccc(C)cc2)cc1`: the activity turned out to be 64.9%.
Regarding `CCc1ccc(Nc2n[n+](-c3ccccc3)c(-c3ccc(N(CC)CC)cc3)s2)cc1`, the activity was found to be 45.2%.
With `Cc1ccc(C(=O)N/N=C\c2cccc(OC(=O)c3cccc(F)c3)c2)cn1`, the activity is 37.2%.
With `Cc1cccc(-n2ncc3c(N4CCCC4)ncnc32)c1`, the activity turned out to be 75.4%.
Same read-out and setting: then `CC1(C)N=C(N)N=C(N)N1c1ccc(OCC(=O)N2CCOCC2)c(Cl)c1`, with 81.6%.
Regarding `COc1cccc(/C=N/Nc2nn3cnnc3c3ccccc23)c1`, the activity is 62%.
As to `O=C(Nc1ccc(NC(=O)C2CC2)cn1)c1ccccc1`, the activity was determined as 51.1%.
Still for that read-out and setting: then `CCCNC(=O)c1oc2ccc3c(c2c1C)C(=O)CC(C)(C)O3`, with 66.1%.

Tested on in a further experiment: not listed separately
The experiment is described as above. The conditions noted are these: NB7 neuroblastoma + caspase-8, without TRAIL, NB7 Caspase-8, without TRAIL, mean of runs, at 10 µM.
Turning to `Clc1ccc2nc(-c3ccccc3)cn2c1`, the activity came out at 74.1%.
`COc1cc(C(=O)Nc2nc3ccccc3[nH]2)ccc1OC(F)F`: the activity stood at 69.4%.
`Cc1ccc(C2=NS(=O)(=O)N(C)C(C(=O)NCc3cccs3)=C2)cc1`: the activity turned out to be 0.8%.
As for `CC(=O)Oc1ccccc1/C=C/c1nc2ccccc2c(=O)o1`, the activity is 84.8%.
For the compound `O=C(CCl)N=c1sccn1Cc1cccc2ccccc12`, the activity came out at 99.1%.
The same measure, in the same setting: then `Cc1cc(N)n2nc(-c3ccccc3)cc2n1`, with 68.2%.
For the compound `COc1ccc(C2c3ccc4ccccc4c3Oc3ncn(CCCN(C)C)c(=N)c32)cc1` (stereo not drawn), the activity is 76.8%.
The same measure, in the same setting: under `C=C(C)[C@@H]1C2=CC(C(=O)OC)=C(C[C@H](C(=C)C)[C@H]3O[C@H]3C3=C[C@H]1OC3=O)O2` stands 96%; under `COc1ccc2oc(-c3ccccc3)cc(=O)c2c1`, 78%.
Regarding `COc1ccccc1/C=C/C1(C(=O)NC2CCCC2)CC(=O)N1c1ccc(C)cc1` (stereo not drawn), the activity was found to be 88.8%.
As to `CN(C)CCCN(C(=O)c1cc2cc([N+](=O)[O-])ccc2s1)c1nc2cc3c(cc2s1)OCCO3`, the activity turned out to be 83%.
Still for that read-out and setting: then `O=C(/C=C/c1ccc(Cl)cc1Cl)N1CCc2ccccc21`, with 51.4%.
For `Cc1ccc(NC(=O)C(=O)Nc2ccccn2)cc1`, the activity turned out to be 71.7%.
`O=C(CCl)Nc1ccc(-c2ccccc2)cc1`: the activity is 99.7%.
Turning to `CCc1ccc(/C=N/NC(=O)c2ccccn2)cc1`, the activity was determined as 73%.
For `Clc1ccc(-n2ncc3c(N4CCCCCC4)ncnc32)cc1`, the activity stood at 74.8%.
On to `O=C(CSc1nnc(-c2ccc(Br)cc2)o1)Nc1cccc(C(=O)O)c1`, for which the activity was determined as 68.1%.
As to `COc1ccc(C(=O)N/N=C(/C)c2cccc(NC(=O)c3ccccc3F)c2)cc1`, the activity amounted to 62.1%.
For the compound `O=C(N/N=C/c1cccs1)c1ccc2c(c1)OCO2`, the activity amounted to 66%.
For the compound `Cc1cc(N/N=C/c2ccccc2Cl)nc(NCc2ccccc2)n1`, the activity is 34.1%.
As to `Nc1nnnn1/N=C/C(Br)=C/c1ccccc1`, the activity came out at 88.8%.
Regarding `COc1ccc(-c2cn3cc(C)ccc3n2)cc1Br`, the activity was found to be 77.3%.
Regarding `CCN1CCN(Cc2ccc(NC(=O)c3cc(NC(=O)c4cncc(-c5ccc(C#N)cc5)c4)cc(OC)c3)cc2C(F)(F)F)CC1`, the activity came to 98.7%.
Take `Cc1ccc(C(=O)Nc2ccc3nccnc3c2)cc1`: the activity was determined as 74.8%.
`COc1cccc(/C=C2\Oc3ccc(O)cc3C2=O)c1O`: the activity is 56.4%.
With `COc1cc(/C=N/NC(=O)COc2ccc(C)cc2)ccc1OC(=O)c1cccs1`, the activity is 48.5%.
As for `COC(=O)c1c(NC(=O)COc2ccc(Cl)cc2)sc2c1CC(C)(C)NC2(C)C`, the activity stood at 93.9%.
For the compound `Cc1ccc(/C=C(\C#N)c2nc3ccccc3[nH]2)s1`, the activity was 72%.
Take `C#CC(=O)N(c1ccc(OC)cc1OC)C(C(=O)NC1CCCC1)c1cccs1` (stereo not drawn): the activity is 99.6%.
Same read-out and setting: then `CC(C)c1ccc(C(=O)NC2=NCCS2)cc1`, with 67.1%.
Regarding `Cc1[nH]cnc1C(=O)N/N=C/c1c(Cl)cccc1Cl`, the activity was found to be 57.6%.
With `Cc1ccc(NC(=O)c2ccc(C)cc2)cc1`, the activity amounted to 63.8%.
Turning to `CCc1ccc(Nc2n[n+](-c3ccccc3)c(-c3ccc(N(CC)CC)cc3)s2)cc1`, the activity turned out to be 41.2%.
On the same count and under the same terms, under `Cc1ccc(C(=O)N/N=C\c2cccc(OC(=O)c3cccc(F)c3)c2)cn1` stands 36.8%; under `Cc1cccc(-n2ncc3c(N4CCCC4)ncnc32)c1`, 73.6%; under `CC1(C)N=C(N)N=C(N)N1c1ccc(OCC(=O)N2CCOCC2)c(Cl)c1`, 86%.
As to `COc1cccc(/C=N/Nc2nn3cnnc3c3ccccc23)c1`, the activity is 61.4%.
`O=C(Nc1ccc(NC(=O)C2CC2)cn1)c1ccccc1`: the activity worked out at 57%.
With `CCCNC(=O)c1oc2ccc3c(c2c1C)C(=O)CC(C)(C)O3`, the activity is 68.4%.
